# An excerpt weighted towards active compounds, which were near 7.5% of everything screened.
# KinaseGlo FLuc – Counterscreen for Luciferase (Kinase-Glo TM) Inhibition | Luciferin 4-monooxygenase (Photuris pensylvanica), Q27757 | Kinase-Glo luciferase, ATP luminescence, 8 min | Potency, µM (series often up to 38.3 µM), most hits filed as inhibitors | 0.28% of 200,000 active | AID 1379, 2008; also: nearly all actives have a fitted effect of over 60% in size
#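 Substrate mix (final 50 mM imidazole pH 7.2, 50 mM KCl, 7 mM MgCl2, 10 uM ATP, 0.01% Tween 20, 0.05% BSA) plus pin-tool compound, then Kinase-Glo detection mix; 8 min ambient, luminescence read.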
# ELG1 genotox – qHTS screen for small molecules that induce genotoxicity in human embryonic kidney (HEK293T) cells expressing luciferase-tagged ELG1. Potency, µM (titrated, usually from 46 µM), most hits filed as activators. HEK293T ELG1-luciferase reporter, luminescence, 16 h. AID 504466, 2011. 1.3% of 330,000 active; also: nearly all actives have a fitted effect of over 60% in size
#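 Cells (2,000/well) expressing the ELG1-luciferase fusion are dosed by pin tool and kept 16 hr at 37 °C, 5% CO2. Signal comes from ONE-Glo luciferase reagent after 30 min at room temperature.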
# FLuc counter – qHTS profiling assay for firefly luciferase inhibitor/activator using purifed enzyme and Km concentrations of substrates (counterscreen for miR-21 project); purified FLuc, Km substrates, luminescence inhibition; Luciferin 4-monooxygenase (Photinus pyralis), P08659; AID 588342, 2011; 6.9% of 360,000 active; Potency, µM (series often up to 57.5 µM), usual class: inhibitors; also: nearly all actives have a fitted effect of over 55% in size
# Target sequence (P08659 whole entry, looked up): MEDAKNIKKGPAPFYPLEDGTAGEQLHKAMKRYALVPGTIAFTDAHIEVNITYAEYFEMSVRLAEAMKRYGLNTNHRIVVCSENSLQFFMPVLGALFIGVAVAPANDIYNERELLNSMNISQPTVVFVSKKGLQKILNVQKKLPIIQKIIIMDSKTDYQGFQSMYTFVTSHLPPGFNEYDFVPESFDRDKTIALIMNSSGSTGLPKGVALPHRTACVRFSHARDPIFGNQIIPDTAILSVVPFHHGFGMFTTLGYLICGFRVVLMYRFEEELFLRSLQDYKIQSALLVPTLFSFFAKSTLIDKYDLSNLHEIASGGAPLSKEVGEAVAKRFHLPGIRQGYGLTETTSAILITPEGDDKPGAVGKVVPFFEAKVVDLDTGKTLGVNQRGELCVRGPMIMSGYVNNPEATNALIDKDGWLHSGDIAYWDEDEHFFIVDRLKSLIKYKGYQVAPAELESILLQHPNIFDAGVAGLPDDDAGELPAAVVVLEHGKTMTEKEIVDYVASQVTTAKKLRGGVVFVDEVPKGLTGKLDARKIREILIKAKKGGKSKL
#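 Purified P. pyralis luciferase (10nM final) with 10uM D-luciferin and 10uM ATP (Km levels) in 50mM Tris acetate pH 7.5, 10mM Mg acetate, 0.01% Tween-20, 0.05% BSA; qHTS 6-point titration, ~60 µM downward; luminescence read.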
# Rab9 promoter act – qHTS Assay for Rab9 Promoter Activators; Huh7 Rab9 promoter-luciferase reporter, luminescence, 24 h; Potency, µM (titrated, usually from 9.22 µM), hits mostly activators; 2.8% of 320,000 active; AID 485297, 2010; also: nearly all actives have a fitted effect of over 60% in size
#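 Huh7 cells stably carrying Rab9 promoter–luciferase reporter, plated 1500 cells/well, compound added after 2 h and incubated 24 h at 37 °C; luciferase luminescence then read after 10 min with detection reagent.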
# SMN2 splice enh – qHTS Assay for Enhancers of SMN2 Splice Variant Expression. HEK293 SMN2-luciferase splicing reporter, luminescence, 30-36 h. Potency, µM (doses to about 46.1 µM), actives largely listed as activators. 2.8% of 210,000 active. AID 1458, 2008; also: nearly all actives have a fitted effect of over 55% in size
#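 qHTS luciferase splicing reporter: luminescence rises when SMN2 exon 7 is included in transfected HEK293 cells. Compound exposure lasted 30-36 h at 37C, with 4.5 mM final sodium butyrate as control, followed by a ONE-Glo read.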
# NPC1 prom act – qHTS Assay for NPC1 Promoter Activators; Huh7 NPC1 promoter luciferase reporter, 24 h; AID 485313, 2010; Potency, µM (highest dose often 9.22 µM), usual class: activators; 2.4% of 320,000 active; also: nearly all actives have a fitted effect of over 60% in size
#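 Luciferase expression driven by the NPC1 promoter was measured in stably transfected Huh7 cells after a 24 h compound incubation, using a luciferase reagent and a luminescence read.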
# Hits are given with their value; n = inactive; u = inconclusive; x = no result given; [ ] = another dose, or the depositor's remark. Calls follow the shape of the dose curve; as a rule, active = well fitted curve in the direction sought with a large enough effect; inconclusive = small, poorly fitted or top-dose-only effect, or another doubt; inactive = no such curve, though single readings can be large; an effect the other way counts as inactive or inconclusive.
SMILES,KinaseGlo FLuc,ELG1 genotox,FLuc counter,Rab9 promoter act,SMN2 splice enh,NPC1 prom act
Cc1ccc(N)c(N)c1,x,u,5.4µM,n,3.5µM,n
c1ccc(CCN2CCOCC2)nc1,n[7.66 µM],x,x,x,n[9.22 µM],x
COc1ccc2o/c(=N\O)c(C(=O)Nc3ccc(C)cc3)cc2c1,n,u,u,n,x,n
O=C(CCn1c(=O)oc2ccccc21)N1CCC2(CC1)OCCO2,n,n,n,n,n,n
CCC12CCN(CCc3ccc(F)cc3)CC1Oc1c(O)cccc12 (stereo not given),x,x,n,x,x,x
N[C@H](Cc1ccc2oc3cc(=O)c4ccccc4c-3nc2c1)C(=O)O,n[7.66 µM],x,x,x,n[9.22 µM],x
NC(=O)c1ccc(N=Nc2c(O)[nH]c(=O)[nH]c2=O)cc1,n,n,n,n,n,n
CCCCC/C=C\C/C=C\C/C=C\C/C=C\CCCC(=O)N(Cc1ccc(O)c(Cl)c1)Cc1ccc(O)c(Cl)c1,n,x,x,x,x,x
O=C(CCl)c1ccccc1,x,x,x,x,n,x
FC(F)(F)c1nc2ccc(SSc3ccc4nc(C(F)(F)F)[nH]c4c3)cc2[nH]1,n[7.66 µM],x,x,x,n[9.22 µM],x
O=C(CSc1nnc(NC(=O)c2ccccc2F)s1)NCc1ccc(F)cc1,x,u,12µM,u,x,u
O=C(c1cc2ccccn2n1)N1CCC2(CC1)OCCO2,n,n,n,n,n,n
O=C(O)C[C@H]1NCc2cc3ccccc3nc21,n[7.66 µM],x,x,x,n[9.22 µM],x
C[C@H]1COC2=C1C(=O)C(=O)c1c2ccc2c1CCCC2(C)C,x,n,21µM,n,x,n
NC(=O)c1ncn(C2OC(CO)C(O)C2O)n1 (stereo not given),n,x,x,x,15.8µM,x
OC(c1ccccc1)(c1ccccc1)C1CCCN1 (stereo not given),n,u,12µM,3.2µM,n,n
O=c1oc2ccccc2n1CCCOc1ccccc1,n,18µM,19µM,u,11µM,n
Cc1ccc(C(=O)Nc2c(C(=O)Nc3ccc(C)c(C)c3)sc3nc(C)cc(C)c23)cc1,x,x,10.7µM,x,12.6µM,x
Cc1ccc(Cn2cccc(C(=O)Nc3ccc4c(c3)OCO4)c2=O)cc1,x,x,n,x,x,x
Cc1ccc(Cn2cccc(C(=O)Nc3ccc4c(c3)OCCO4)c2=O)cc1,x,x,8.5µM,x,x,x
C1C[C@@H]2CN(CCCN3CCOCC3)[C@@H](C1)O2,n[7.66 µM],x,x,x,n[9.22 µM],x
Cn1c(O)c(C2=NNC(c3ccc(Cl)cc3)C2)c(=O)n(C)c1=O (stereo not given),x,n,9.5µM,n,x,n
O=C1NC(=O)N(c2ccccc2)C(=O)/C1=C/c1ccc2c(c1)Cc1ccccc1-2,n,n,21µM,n,n,n
Cc1cc(C)cc(N2C(=O)NC(=O)/C(=C/c3cccn3-c3ccc(Cl)cc3)C2=O)c1,n,n,n,n,n,n
CC(=O)Nc1ccccc1C(=O)OCC(=O)c1ccc2ccccc2c1,n,n,12µM,x,x,n
SMILES,KinaseGlo FLuc,ELG1 genotox,FLuc counter,Rab9 promoter act,SMN2 splice enh,NPC1 prom act
C=CCBr,x,x,x,x,n,x
Nc1ccc(S(=O)(=O)c2ccc(NCN3C(=O)NC(=O)C(=O)C3=O)cc2)cc1,n[7.66 µM],x,x,x,n[9.22 µM],x
CC(=O)OC1=CC2=CC[C@H]3[C@H]4CCC(=O)[C@@]4(C)CC(=O)[C@]3(S)[C@]2(C)CC1,n[7.66 µM],x,x,x,n[9.22 µM],x
O=C(c1cc(-c2cccc(Cl)c2)on1)N1CCOCC1,x,23.1µM,13.5µM,3.16µM,x,2.82µM
COC(=O)c1ccc(NC(=O)CSc2nc3ccc(N4C(=O)C5C6C=CC(C6)C5C4=O)cc3s2)cc1 (stereo not given),n,n,13µM,n,n,n
CNC(=O)Oc1cccc(-c2cn3cc(Cl)ccc3n2)c1,10µM,u,2.69µM,3.55µM,u,3.16µM
COc1cc(C(C)=O)ccc1OCc1cc(C(=O)N(C)CCC2CCCCO2)no1 (stereo not given),x,u,6.7µM,1.6µM,x,2.2µM
